# HT1080 IDH1KD tx = toxicity to HT-1080 IDH1 knockdown cells (counter line); HT-1080 IDH1 knockdown viability, ATP luminescence, 48 h; AID 686971; actives 2% (n = 360,000); Potency, µM (highest dose often 46.1 µM), for inactives: at the highest dose activity, negative = toxicity, actives largely listed as cytotoxic;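 further: 0% = DMSO wells and -100% = cell-free medium wells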
#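 HT-1080-IDH1KD cells (IDH1 knocked down), 750/well in RPMI with 5% FBS, treated with compound 48 h at 37 degrees C. Viability by CellTiter-Glo luminescence, normalised to DMSO and no-cell wells; concentration-response curves classed.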
# ATXN2 expr inh = inhibitors of ATXN2 expression. HEK-293 ATXN2-luciferase reporter, luminescence, 24 h. Potency, µM (titrated, usually from 57 µM), for inactives: top-dose activity change, negative = inhibition, hits mostly inhibitors. actives 0.72% (n = 360,000). AID 1745845; further: on the % scale 0 is the no-effect control and ±100 the full control effect; nearly all actives have a fitted effect of over 55% in size
#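 ATXN2-luciferase reporter cells (luciferase flanked by upstream and downstream ATXN2 gene portions) were treated 24 h at 37 °C with compounds at up to 57 uM. SteadyGlo luminescence gave expression; GF-AFC fluorescence gave viability.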
# S2 tox = cell viability loss in ATXN counter-screen | S2 cells (HEK-293 line with an ATXN2-luciferase reporter) viability, CellTiter-Fluor protease fluorescence, 24 h | Potency, µM (series often up to 56.7 µM), most hits filed as cytotoxic | actives 0.49% (n = 400,000) | AID 651635; further: nearly all actives have a fitted effect of over 40% in size
# KB-V1 cytotox = KB-V1 MDR subline cytotoxicity. KB-V1 MDR cells viability, CellTiter-Glo, 72 h. Potency, µM (doses to about 46.1 µM), usual class: cytotoxic. actives 3.4% (n = 400,000); further: on the % scale 0 is the no-effect control and ±100 the full control effect; nearly all actives have a fitted effect of over 60% in size
#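 KB-V1 MDR subline cells in DMEM (phenol-red free, 10% FBS) exposed to compounds in qHTS concentration series for 72 h at 37 degrees C. Viability read by CellTiter-Glo luminescence; concentration-effect curves fitted after normalization and correction.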
# HT1080NT lethal = kills 2HG-producing HT-1080-NT fibrosarcoma cells | Potency, µM (top dose mostly 46.1 µM), for the others: top-dose activity, negative = less viability, actives largely listed as cytotoxic | HT-1080-NT fibrosarcoma viability, CellTiter-Glo ATP luminescence, 48 h | actives 1.6% (n = 360,000) | AID 686970;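 further: NT is the 2HG producing partner of a matched IDH1 knockdown line; 0% = DMSO-treated cells and -100% = media-only wells without cells; nearly all actives have a fitted effect of over 55% in size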
#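 Toxicity toward the 2HG-producing NT line was scored as %Activity, normalised to DMSO and no-cell wells, from CellTiter-Glo luminescence after 48 hours' treatment.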
# KB-3-1 tox = KB-3-1 parental cell cytotoxicity; KB-3-1 viability, CellTiter-Glo ATP luminescence, 72 h; Potency, µM (doses to about 46.1 µM), most hits filed as cytotoxic; actives 1.4% (n = 400,000); AID 1347075; further: on the % scale 0 is the no-effect control and ±100 the full control effect; nearly all actives have a fitted effect of over 60% in size
#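 Cells are dispensed, compounds pinned in, plates held at 37 °C for 72 h, then CellTiter-Glo is added and luminescence read after 10 minutes. Cell line: parental KB-3-1 in phenol-red-free DMEM, 10% FBS.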
# Numbers without * were called inactive; i = inactive; ? = inconclusive; / = no result shown. Rows were chosen to be rich in hits. Some 6.2% of all compounds tested hit in one or more screens of this group. The call rests on the fitted dose curve; in most records, active means well fitted curve in the direction sought with a large enough effect; inconclusive means small, poorly fitted or top-dose-only effect, or another doubt; inactive means no such curve, though single readings can be large; an effect the other way counts as inactive or inconclusive. Potency means the concentration at half of the fitted maximal effect.
SMILES,HT1080 IDH1KD tx,ATXN2 expr inh,S2 tox,KB-V1 cytotox,HT1080NT lethal,KB-3-1 tox
COc1cc(/C=C/c2ccc(O)cc2)cc(OC)c1,-1.6%,8.7%,i,i,-1.8%,i
Clc1cccc(CSc2nnc(-c3ccccn3)n2Cc2ccco2)c1,-19.0%,-11.9%,i,10.3µM*,-19.4%,?
O=C(CSc1nc2cc(Cl)c(Cl)cc2[nH]1)c1ccc2c(c1)OCO2,-17.8%,-28.2%,/,8.2µM*,-24.6%,14.6µM*
COC(=O)c1cc(=O)n(Cc2cccs2)c(=Nc2ccc(F)cc2)s1,?,21.2µM*,26.7µM*,i,?,?
CCOc1ccccc1C(=O)Nc1ccccc1C(N)=O,-17.8%,1.1%,i,13µM*,1.9%,i
O=C(NCc1ccc(F)cc1)C1CCN(C(=O)c2ccc(-n3ccc4ccccc43)s2)CC1,/,/,/,i,/,i
Cc1ccc(/C=N/N2CCN(c3ccccn3)CC2)cc1,14.0%,23.1%,i,i,10.7%,i
CC(C)C(=O)NC(c1ccc(Cl)cc1Cl)c1ccc2cccnc2c1O (configuration not stated),?,/,?,i,?,i
CCCS(=O)(=O)N1CC(=O)N(c2ccccc2C)C(C)(C(=O)NC2CCCC2)C1 (configuration not stated),/,/,/,i,/,i
Cc1c(C(=O)NCc2ccccc2Cl)sc2ncnc(NCC3CCCO3)c12 (configuration not stated),/,/,i,/,/,/
Cc1ccn2c(Nc3ccc4c(c3)OCO4)c(-c3ccco3)nc2c1,/,33.1%,?,i,/,i
Cc1nc2sccn2c1CN1Cc2ccccc2OC(c2ccccc2F)C1 (configuration not stated),/,/,i,/,/,/
CC(Sc1nc2ccccc2c(=O)n1C)C(=O)Nc1ccc2c(c1)OCCO2 (configuration not stated),-3.9%,-33.7%,i,i,?,?
COc1ccc2[nH]c3c(N4CCc5ccccc5C4)ncnc3c2c1,10.3µM*,?,?,2.59µM*,2.31µM*,2.59µM*
Fc1c(F)c(F)c(/C=N/NC(=S)Nc2cccnc2)c(F)c1F,16.4µM*,?,?,i,?,i
CCCN(CC(=O)Nc1ccc(NC(C)=O)cc1)CC(=O)Nc1ccc(F)c(F)c1F,-16.6%,-2.4%,i,i,-4.7%,i
COc1ccc(/C=C/C(=O)c2ccc(Cl)s2)cc1O,-14.1%,17.7%,i,?,-8.2%,?
COc1ccc(C(=O)Nc2cccc(-c3nnc(-c4ccco4)o3)c2)cc1,?,2.8%,?,13µM*,?,?
O=C(CS(=O)(=O)c1ccccc1)Nc1ccc(Br)cn1,-3.2%,15.4%,i,16.4µM*,-5.4%,i
Cc1nc2c(OCc3ccc(C(F)(F)F)cc3)cccn2c1N(C)C(=O)CCC1CCCC1,?,31.6µM*,?,?,?,?
COc1cccc(NC(=O)CCNC(=O)Cn2cnc3ccccc3c2=O)c1,/,-9.3%,i,i,/,i
COc1ccc(C(=O)c2cc(OC)c(OC)c(OC)c2)cc1OC,11.6µM*,-2.7%,?,i,?,5.8µM*
COC(=O)NNC(=O)c1ccc(Cl)cc1Cl,22.2%,-21.9%,?,?,19.8%,i
Cc1oc(-c2ccc(C(=O)NCCc3ccc(Cl)cc3)cc2)nc1CSc1ccccc1,/,-14.5%,i,i,/,i
CN(C)c1ccc(/C=C/c2cccc3cc4ccccc4nc23)cc1,/,/,/,i,/,4.11µM*
SMILES,HT1080 IDH1KD tx,ATXN2 expr inh,S2 tox,KB-V1 cytotox,HT1080NT lethal,KB-3-1 tox
Cc1ccc2c(c1)nnn2C1CCN(CC(=O)N(c2ccccc2)c2ccccc2)CC1,-3.9%,/,?,9.2µM*,-24.3%,?
CCn1c(-c2ccccc2F)nc2cc(NC(C)=O)cc(C(=O)N3CCC[C@H]3C(=O)OC)c21,/,/,i,/,/,/
O=CNc1cc(-c2cccc(F)c2)cn2c(-c3ccc(F)cc3)cnc12,18.0%,-29.7%,i,?,0.5%,i
COCCCNCCCOc1ccc(Cl)cc1C(C)(C)C,20.6µM*,?,?,25.9µM*,?,?
COc1ccc(S(=O)(=O)Nc2ccccc2OC)cc1NC(=O)CC1CC2CCC1C2 (configuration not stated),-8.6%,-10.5%,i,20.6µM*,-11.7%,i
Cc1ccc(-n2c(-c3cccc(C)c3)n[nH]c2=S)cc1,10µM*,16.4%,i,i,?,i
COc1ccc(CC(=O)Nc2cccc(-c3nnc(-c4ccco4)o3)c2)cc1,-11.4%,-2.2%,?,?,-9.5%,i
O=C(/C=C/c1ccncc1)c1ccc(NC(=O)c2ccccc2F)cc1,9.2µM*,-14.4%,?,?,7.31µM*,?
CCN1CCCC1CNCc1cccc(OC)c1OCc1ccc(F)cc1 (configuration not stated),-8.7%,5.7%,i,11.6µM*,0.8%,i
CCC(O)CNC(=O)c1cnn(-c2ncc3c(n2)-c2ccccc2CCC3)c1C1CC1 (configuration not stated),/,/,i,/,/,/
O=C1CCCCC1Nc1ccc(Br)cc1 (configuration not stated),-4.5%,-2.3%,i,i,-6.1%,i
Cc1cccc(NC(=O)CC(=O)Nc2cccc(C)c2)c1,-14.3%,-4.5%,?,i,-10.4%,i
O=C(/C=C/c1ccccc1[N+](=O)[O-])OCC(=O)c1ccccc1,6.2%,4.1%,i,i,6.1%,i
O=c1[nH]c(=O)n(-c2ccc(F)cc2)c2c1C(C(F)(F)F)(C(F)(F)F)N=C(c1ccc(F)cc1)N2,18.4µM*,?,?,?,14.6µM*,i
COc1ccc(-c2coc3c(C(=O)NCc4ccc(F)c(F)c4)cccc23)c(C)c1,13µM*,-16.3%,i,?,13µM*,i
NC[C@H]1O[C@H](O[C@H]2[C@@H](O)[C@@H](O[C@H]3O[C@H](CO)[C@@H](O)[C@H](N)[C@@H]3O)[C@H](N)C[C@@H]2N)[C@H](N)C[C@H]1O,/,-11.1%,/,/,/,/
CCOc1ccc(-c2ccc(SCC(=O)Nc3nnc(CC)s3)nn2)cc1,1.9%,9.3%,i,i,8.4%,i
O=C(NC1CCCC1)C(c1ccc(F)cc1)N(C(=O)Cc1cccs1)c1ccc2c(c1)OCCO2 (configuration not stated),2.6%,-0.5%,i,i,-0.1%,i
Cc1cccc(N2C(=O)N(CC(=O)C(C)(C)C)c3ccccc3S2(=O)=O)c1C,/,-2.2%,i,i,/,i
O=C1c2ccccc2C2=Nc3ccccc3SC(c3cccc(F)c3)C12 (configuration not stated),?,?,?,16.4µM*,?,20.6µM*
CCC1CN(CC(=O)NC(C)c2cn(C)nc2C)Cc2cc(OC)ccc2O1 (configuration not stated),/,/,i,/,/,/
O=[N+]([O-])c1ccc(Sc2cccc[n+]2[O-])c2nonc12,0.581µM*,5.32µM*,/,?,0.146µM*,?

# Compound activity: PubChem, National Center for Advancing Translational Sciences (NCATS)
